The record followed here is PubChem BioAssay AID1851 (National Center for Advancing Translational Sciences (NCATS), 2009).

Screen size: about 16,000 compounds; about 5,800 (36%) were called active. Not shown: some 23% with an inconclusive outcome. The list shows a part of the results. Unmarked numbers belong to inactive results. Calls follow the shape of the dose curve; as a rule, active = well fitted curve in the direction sought with a large enough effect; inconclusive = small, poorly fitted or top-dose-only effect, or effect the other way; inactive = no such curve, though single readings can be large or run the other way.

Broadly, the AC50 is the concentration at which the activity in the assay is half-maximal.
% is scaled to controls: 0 for no effect and ±100 for the full control effect.

Cytochrome P450 2C19 (Homo sapiens), sequence (P33261 whole entry, looked up): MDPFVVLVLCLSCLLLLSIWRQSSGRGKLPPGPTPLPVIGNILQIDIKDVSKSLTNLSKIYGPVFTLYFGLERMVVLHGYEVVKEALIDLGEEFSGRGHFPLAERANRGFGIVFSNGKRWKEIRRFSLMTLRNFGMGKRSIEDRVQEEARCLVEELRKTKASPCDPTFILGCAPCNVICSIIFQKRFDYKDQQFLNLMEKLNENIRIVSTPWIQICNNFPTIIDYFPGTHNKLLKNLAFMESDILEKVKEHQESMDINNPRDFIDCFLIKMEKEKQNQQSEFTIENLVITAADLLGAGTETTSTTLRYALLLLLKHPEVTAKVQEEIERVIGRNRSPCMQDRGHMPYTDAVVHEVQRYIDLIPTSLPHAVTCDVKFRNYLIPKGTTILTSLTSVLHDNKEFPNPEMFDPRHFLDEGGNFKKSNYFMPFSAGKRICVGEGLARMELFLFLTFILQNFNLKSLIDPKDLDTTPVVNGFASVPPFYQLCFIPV

The experiment has as its target Cytochrome P450 2C19 (Homo sapiens) (UniProt P33261). Description: Cytochrome panel assay with activity outcomes. The following applies: recombinant CYP, pro-luciferin dealkylation, luminescence, p450-cyp2c19; series mostly up to 57.1 µM; activity, negative = inhibition: at the top concentration.
As for `NCC[C@H]1CCC[C@H](CCN)N1`, the “activity, negative = inhibition” value is -4.62%.

As to `N[C@H](Cc1ccc(Cl)cc1)C(=O)O`, the “activity, negative = inhibition” value is 7.86%. For the molecule `Cc1ccc(C(=O)O/N=C/c2c(Cl)n(C)c3ccccc23)cc1`, the “activity, negative = inhibition” value is -9.13%. Same read-out and setting: to `c1ccc2cc(C3=NCCN3)ncc2c1` belongs -35.7%. Consider `C=CCn1c(=O)c(C(=O)NCCN(CC)CC)c(O)c2ccccc21`, for which the “activity, negative = inhibition” value is -15.7%. Still for that read-out and setting: to `COCCNc1ccnc(-c2ccccc2CN(C)C)n1` belongs 13.3%. Still for that read-out and setting: to `CCOC(=O)c1[nH]c(C(=O)O)c(CCN(CC)CC)c1C` belongs 7.09%; to `Cc1ccc(/C=N\NC(=O)c2cc(OCC(F)(F)F)ccc2OCC(F)(F)F)cc1`, -0.0019%. On the same count and under the same terms, to `Cc1nc2cnc(Oc3ccccc3)nc2n(C)c1=O` belongs -44.4%.

`CCOC(=O)c1cc2c(ccn2C)n1CC(=O)N1CCCC(C)C1` (centres undefined): the AC50 was 8.91 µM (active).

For the molecule `Fc1ccc(C(OCCCc2cnc[nH]2)c2ccc(F)cc2)cc1`, the AC50 is 0.00398 µM (active). In the case of `Clc1ccc(-c2csc(N3CCC(c4ccccc4)C3)n2)cc1` (centres undefined), the AC50 was 10 µM (active). Consider `NC(=O)CNCCC(c1ccccc1)c1ccccc1`, for which the “activity, negative = inhibition” value is 8.34%. Still for that read-out and setting: to `Clc1ccccc1-c1ccc2ncnc(NCCN3CCOCC3)c2c1` belongs -26.1%. With `CN1CCN(NC(=O)CN2C(=O)/C(=C/c3c(Cl)cccc3Cl)SC2=S)CC1`, the AC50 was 4.47 µM (active). Same read-out and setting: to `CCNc1ncc2nc(CCc3ccccc3)c(=O)n(C)c2n1` belongs 2.51 µM (active). Regarding `Nc1nc(Nc2ccccc2)nc2c1ncn2[C@@H]1O[C@@H](CO)[C@H](O)[C@H]1O`, the AC50 was 0.631 µM (active). On to `Cn1c(=O)c2[nH]c(CCS)nc2n(C)c1=O`, for which the “activity, negative = inhibition” value is -13.4% [at 11.4 µM]. On to `COc1ccc(-n2c(=O)c(-c3ccc(Cl)cc3)nc3cnc(N4CCNCC4)nc32)cc1`, for which the “activity, negative = inhibition” value is -24.1%.

As for `O=C(N/N=C\c1cn(-c2ccccc2)nc1-c1ccccc1)c1ccc2c(c1)OCO2`, the half-maximal activity concentration (AC50) is 3.16 µM (active). As to `O=C1CC(SC(=Nc2ccccc2)Nc2ccccc2)C(=O)N1c1cccc(Cl)c1` (centres undefined), the AC50 was 2.24 µM (active). `CN1C(=O)C(CC(N)=O)N(NC(=O)c2ccc(Cl)cc2)C1=S` (centres undefined): the “activity, negative = inhibition” value is -1.48%. On the same count and under the same terms, to `O=c1c(-c2cccs2)nc2cnc(N3CCOCC3)nc2n1-c1ccccc1` belongs -11.6%. On the same count and under the same terms, to `NCCCCN` belongs 31.9%; to `C[C@H](C[C@H](N)C(=O)O)C(=O)O`, -19.8%. In the case of `N#CCCn1c(=O)c(CCc2ccccc2)nc2cnc(Oc3ccccc3)nc21`, the AC50 is 31.6 µM (active). For the molecule `COc1ccc2[nH]cc(CCNc3cc(-c4cccnc4)ncn3)c2c1`, the AC50 is 25.1 µM (active). `CC(C)COP(=O)(c1ccc(N(C)C)cc1)C(O)c1ccccc1F` (centres undefined): the AC50 is 5.62 µM (active). Consider `Cc1cc(C)c(S(=O)(=O)Nc2ccccc2C(F)(F)F)c(C)c1`, for which the AC50 was 0.1 µM (active). Take `Nc1nnc(SCCOc2cccc(Br)c2)s1`: the AC50 was 3.98 µM (active).

Regarding `Cc1sc(NC(=O)c2ccco2)c(C(c2ccncc2)N2CCOCC2)c1C` (centres undefined), the AC50 is 10 µM (active). Same read-out and setting: to `O=C(c1cccc(F)c1)N1CCC2(CCCN(c3cccc(-c4ccccc4)c3)C2)CC1` belongs 7.94 µM (active). Turning to `CN(C)CN1C(=O)S/C(=C2/C(=O)N(CN(C)C)c3ccccc32)C1=O`, the activity, negative = inhibition was 21.4% [at 11.4 µM].

For the molecule `CN(C)Cc1ccccc1-c1cc(NCc2cccs2)ncn1`, the “activity, negative = inhibition” value is 7.11%. As to `c1ccc2c(c1)nnn2CN1CCOCC1`, the activity, negative = inhibition is 22.7% [at 11.4 µM]. With `S=C(NCCSCc1c(Cl)cccc1Cl)Nc1ccccc1`, the concentration at half-maximal activity (AC50) was 1.41 µM (active). For the molecule `O=C(CN1CCN(S(=O)(=O)c2ccc(F)cc2)CC1)Nc1ccc(Cl)c(C(F)(F)F)c1`, the half-maximal activity concentration (AC50) is 7.94 µM (active).

Turning to `O=S1(=O)C=C(N2CCOCC2)c2ccccc21`, the “activity, negative = inhibition” value was -30.9%. With `Cc1ccc(NC(=S)N2CCN(C(=O)C3CCCO3)CC2)c(C)c1` (centres undefined), the AC50 entry is “inactive”. As for `NS(=O)(=O)c1ccc(N=Nc2c(O)c(C(=O)O)cc3ccccc23)cc1`, the activity, negative = inhibition was 9.68% [at 11.4 µM]. With `Oc1cc(O)cc(/C=C\c2ccc(O)c(O)c2)c1`, the “activity, negative = inhibition” value was -27.7%. Take `Cc1cccc(C)c1NC(=O)CN1CCN(CCCC(c2ccc(F)cc2)c2ccc(F)cc2)CC1`: the activity, negative = inhibition was -29.9% [at 25.6 µM]. Same read-out and setting: to `CO[C@@H](C(C)C)[C@@H](C)[C@@H]1OC(=O)C[C@@H]1O` belongs 2.42% [at 11.4 µM]; to `COCC(=O)N(C)c1nnc(-c2ccc([N+](=O)[O-])cc2)s1`, -87.4%. The same measure, in the same setting: to `OCC1CCCN(Cc2ccc(-c3ccccc3)cc2)C1` (centres undefined) belongs 8.82%. Regarding `CN(C)CCCN1c2ccccc2Sc2cnccc21`, the “activity, negative = inhibition” value was 34.5% [at 11.4 µM].

`C/C(=N/NC(=O)Cc1cccn1C)c1ccccc1`: the AC50 is 10 µM (active). Consider `COC(=O)c1ccc(/C=N\NC(=O)c2ccc(C)cc2Cl)cc1`, for which the AC50 is 5.01 µM (active).

In the case of `c1ccc2sc(NC3=NCN(C4CCCCCC4)CN3)nc2c1`, the AC50 is 1.12 µM (active).
